Bioassay records from PubChem.
This is one part of a sample in which hits are shown more often than they occur.
Pf Dd2 inh = blocks in vitro growth of P. falciparum Dd2; P. falciparum Dd2 growth, SYBR Green, 72 h; Potency, µM (series often up to 28.9 µM), most hits filed as inhibitors; 120,000 compounds, 4.3% hits; AID 1347417; active = well fitted inhibition curve with a large enough effect; note: nearly all actives have a fitted effect of over 65% in size
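Readout: SYBR Green fluorescence, 485 nm excitation, 535 nm emission, after ~16 h lysis at 37C. Before that, Dd2-infected red cells (2.5% hematocrit) grew 72 h with compound, 29 uM top final concentration.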
Large screens that a line does not name were inactive.

O=C(N[C@H]1CCN2C(=O)c3cc(-c4ccccc4)ccc3NC(=O)[C@H]12)c1cnccn1	Pf Dd2 inh 11µM
Cc1oc(-c2ccccc2)nc1Cn1c(=O)cc(-c2ccccc2)c2c(C)nn(C)c21	Pf Dd2 inh 10µM
Cc1c(C(=O)NCc2ccccc2Cl)sc2nc(-c3ccc(F)cc3)cn12	none
Cc1cccc(CCNC(=O)c2cc3c(=O)[nH]c4ccc(C)cc4c3s2)c1	none
Cn1nc(C2CCN(C(=O)C3CCC3)CC2)c2c1CCOC2	none
Cc1nc(C)c(C(=O)N2CCCN(C(=O)C3CC3)C(c3ccccc3)CC(=O)NCC2)s1 (stereo not drawn)	none
O=C(N1CCN(S(=O)(=O)c2cccc(F)c2)CC1)N1CC2CC(C1)[C@H]1CCCC(=O)N1C2 (stereo partly drawn)	none
CCN(CC)C(=O)Cn1c(=O)cc(C)c2c(C)nn(C)c21	none
CCOC(=O)c1ccc(NC(=O)C2CCCN(c3ccc(Sc4ccc(C)cc4)nn3)C2)cc1 (stereo not drawn)	Pf Dd2 inh 5.62µM
CCN(CC)C(=O)CCc1c(C)nn(-c2ccc(F)cc2)c1Oc1ccccc1F	none
CCc1ccc2c(c1)c(=O)c(S(=O)(=O)c1ccc(F)cc1)cn2CC(=O)Nc1ccccc1OC	none
CN(C)C[C@@H]1CN(Cc2ccccc2)C[C@H]1NC(=O)C1(C)CCOCC1	none
NCc1ccc(-c2cccc(Cl)c2)cc1	Pf Dd2 inh 10µM
Cn1c(CN2CCC(O)CC2)nnc1C1CCCN(C2CCNCC2)C1 (stereo not drawn)	none
COc1cccc(CC(=O)N2CCC3(CC2)CC(OCC2CC2)CCO3)c1 (stereo not drawn)	none
Cc1ccc(NC(=O)CN2C(=O)NC3(CCOCC3)C2=O)cc1C	none
O=C(NCC1CN(C(=O)Cc2ccc(C(F)(F)F)cc2)CC12CN(c1ccccc1)C2)c1ccccc1 (stereo not drawn)	none
O=C([C@@H]1C[C@H](F)CN1C(=O)c1ccsc1)N1CCCCC1	none
CC(C)CC(=O)N[C@H](C)c1onc(-c2cccnc2)c1C(=O)O	none
O=C(c1ccc(F)cc1)N1CCC[C@H]1c1nc(-c2ccccc2)no1	none
CCn1nc(C)c(C(=O)N[C@H]2CCOC[C@H]2C2CCOCC2)c1C	none
CCn1cc(S(=O)(=O)c2ccccc2)c(=O)c2cc(F)c(F)cc21	none
CCOc1cc2c(cc1OCC)C(CC(=O)O)N(C(=O)Nc1ccccc1C(F)(F)F)CC2 (stereo not drawn)	none
CCOc1ccc(NC(=O)CCn2c(-c3ccc(F)cc3)cc(C(C)=O)c2C)cc1	none
Cc1cc(-n2nnnc2N2CCN(C(=O)Nc3ccc(C)c(F)c3)CC2)ccc1F	Pf Dd2 inh 5.01µM
O=C(NCc1ccccn1)C1CCN(C(=O)c2ncn3c2COC(c2ccc(Cl)cc2)C3)CC1 (stereo not drawn)	none
COc1ccc2ccc(OCc3nc(C(=O)N(C)CC4COCCO4)co3)cc2c1 (stereo not drawn)	none
Cc1cc(CNC(=O)c2cc(C(C)C)n3ncnc3n2)c2[nH]c(C)c(C)c2c1	Pf Dd2 inh 8.9µM
COCC1CN(C2CCC2)CC12CCN(C(=O)c1cccc(C#N)c1)CC2 (stereo not drawn)	none
COc1ccc(CCN(C)C(=O)CC(c2cccc(F)c2)c2cn(C)c3ccccc23)cc1OC (stereo not drawn)	Pf Dd2 inh 2µM
CCOc1ccccc1CN1CCN(C(=O)CC2CCOCC2)CC1	none
COCCCn1c(C)cnc1CC1CCN(C(=O)NC2CCCCC2)CC1	none
CNC(=O)[C@@H]1CN(C(=O)Cc2c(F)cccc2Cl)C[C@H]1COC	none
Cc1cccc(N2C(=O)CSC23C(=O)N(C)c2ccccc23)c1 (stereo not drawn)	none
CCOc1ccc2c(n1)CCN(C(=O)c1ccoc1)C2	none
COCCN1C(=O)c2ccccc2C(C(=O)Nc2ccc(OC)c(Cl)c2)C12CCCC2 (stereo not drawn)	none
CN(C)c1ncc2c(n1)C(C)(C(=O)NCCOc1ccccc1)CCC2 (stereo not drawn)	none
COc1ccc(CN2Cc3[nH]cnc3C[C@H]2C(=O)NC2CCCCC2)c2ccccc12	Pf Dd2 inh 11µM
COc1ccc(C(=O)c2sc(Nc3ccccc3)nc2N)cc1	Pf Dd2 inh 8.91µM
CCN(CCCNC(=O)c1cc2c(=O)[nH]c3ccc(C)cc3c2s1)Cc1ccccc1	Pf Dd2 inh 7.9µM
COc1cc(NC(=O)c2oc3c(c2C)-c2nn(Cc4cccc(Cl)c4)cc2CC3)cc(OC)c1	none
O=C(Cn1c(=O)c2c(n1Cc1ccccc1)CN(Cc1ccccc1)CC2)NCc1ccc2c(c1)OCO2	none
Cn1nc(OC(C)(C)C(=O)NCCc2ccccc2)c2cc(CN3CCCC3)ccc21	none
COCCOc1cc(C)c2c(c1C)C[C@H](C(C)C(=O)N1CCCCC1)CC2 (stereo partly drawn)	none
COc1ccc(N2CCN(CC(O)COc3ccccc3C(C)(C)C)CC2)cc1 (stereo not drawn)	none
COc1ccc2nc3n(c2c1)[C@@H](CNCc1ccccc1)COC3	Pf Dd2 inh 7.1µM
O=C1N(C2CCOCC2)C[C@H]2CN(Cc3cccc(Cl)c3)CCN12	none
O=C([C@H](O)c1ccccc1)N1CCc2onc(-c3cccc4ccccc34)c2C1	none
Cn1cnc(S(=O)(=O)N2CC(N(Cc3ccccc3)C3CCOCC3)C2)c1	none
Cc1noc(C)c1[S+](=O)([O-])N1CCC2(CC1)C(=O)NN=C2c1ccncc1	none
CCS(=O)(=O)c1ncc(Cl)c(C(=O)N(Cc2ccccc2)Cc2ccco2)n1	none
CN1CCN(C(=O)CCc2nc(C3CCCN3C(=O)NCCc3ccccc3)no2)CC1 (stereo not drawn)	none
c1ccc(CN2CCC[C@H]2c2nc(-c3ccnc(N4CCOCC4)c3)no2)nc1	Pf Dd2 inh 7.1µM
O=[S+]1([O-])NCC2(CCN(Cc3cccc4ccccc34)CC2)Nc2ccccc21	none
O=C(NC1CCCCCC1)C1CCN(c2cn[nH]c(=O)c2)C1 (stereo not drawn)	none
Cc1ccccc1N1Cc2c(NCC3CC3)ncnc2N(C)CC1=O	none
CCC(C)NC(=O)NCCc1noc(-c2cccnc2)n1 (stereo not drawn)	none
COc1ccccc1CC(=O)N1CCC[C@H]1c1nc(-c2ccccc2Cl)no1	none
COc1ccc(N2CCN(c3nc(C(=O)NCc4ccccc4C)cs3)CC2)cc1	Pf Dd2 inh 8.9µM
Cc1ccc(C(C)CCN2CCC(N3CCC(C(=O)NC4CC4)CC3)CC2)o1 (stereo not drawn)	none
CCOc1ccc(-c2cn3c(n2)sc2cc(C(=O)NCCCN(CC)CC)ccc23)cc1	Pf Dd2 inh 2.8µM
CC(C(=O)NC1CCN(c2cnn(CC3CC3)c(=O)c2)CC1)c1ccccc1 (stereo not drawn)	none
Cc1nn(C)cc1C(=O)N(Cc1cccc(Cl)c1)CC(C)C	none
COc1cc(Cl)c(C)cc1NC(=O)c1ccc2c(Cl)c3c(nc2c1)CCC3	none
O=C(CCc1nnn2c1CN(C(=O)Cc1c[nH]c3ccccc13)CC2)N1CCCC1	none
COc1ccc(-c2cc(N3CCC(NC(=O)COc4ccc(F)cc4)CC3)n[nH]2)cc1	none
NC(=O)[C@@H](Cc1ccccc1)NC(=O)[C@@]1(O)C[C@@H](O)[C@H](O)[C@@H](NC(=O)c2cccnc2)C1	none
Cc1cc2cc(-c3c(C)noc3C)nc(Nc3ccccc3)c2o1	none
COc1cccc(N2C(=O)NC(=NC3CCCCC3)C23CCCN(CC2CCCCC2)C3)c1 (stereo not drawn)	Pf Dd2 inh 13µM
COc1cccc(CC(=O)N2C[C@@H](Oc3cccnc3)C[C@H]2C(N)=O)c1	none
COc1ccc(-c2cc(C[C@@H]3CC[C@H](O)[C@@H](CNC(=O)Nc4ccccc4)O3)no2)cc1	none
CSc1cccc(NC(=O)c2ccc3c(c2)c(C)c(C)n3Cc2ccc(F)cc2)c1	Pf Dd2 inh 10µM
CC(=O)N1CCC(C(=O)Nc2nc3c(s2)C[C@]2(C)CC[C@@H]4[C@H](OC(=O)[C@H]4C)[C@H]2[C@@H]3C)CC1	none
COCC(=O)NC1CCC12CCN(C(=O)C1CCOCC1)CC2 (stereo not drawn)	none
